# Assay outcomes as filed in PubChem.
# Compounds with a hit are over-represented: about 4.2% of the library has one in this group of screens.
# NLRP3 yeast inh = NALP3 inflammasome inhibitors in reconstituted yeast, primary screen, luminescence, uHTS. AID 2825, 2010. Yeast reconstituted NLRP3/ASC/caspase-1, beta-gal luminescence, 24 h. actives 0.39% (n = 330,000). inhibition, % at 10 µM;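 active = inhibition of 50% or more; inactive = inhibition below 50%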;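 note: plate controls were induced DMSO wells for no effect and uninduced yeast grown without galactose for full effect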
# tim23-1 inh = growth inhibitors of tim23-1 mutant yeast, primary screen, luminescence, uHTS; S. cerevisiae tim23-1 growth, BacTiter-Glo luminescence, 24 h; actives 1.3% (n = 330,000); inhibition, % at 20 µM;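 active = growth inhibition of the mutant yeast at or above 50%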;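 note: temperature-sensitive mutant grown at 25 °C; plate controls were DMSO-treated mutant yeast for no effect and medium wells lacking yeast for full effect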
# tim10-1 inh = growth inhibitors of tim10-1 mutant yeast, primary screen, luminescence, uHTS | S. cerevisiae tim10-1 ts strain growth, BacTiter-Glo, 24 h | inhibition, % at 20 µM | actives 2.2% (n = 330,000);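 active = inhibition of at least 40%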;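 note: mutant grown at 25 °C; 0% = DMSO wells with yeast and 100% = wells holding no yeast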
# PfHsp90 yeast 2 = growth inhibition of PfHsp90-expressing yeast, primary screen, antimalarial PfHsp90 inhibitor project, S. cerevisiae, BacTiter-Glo luminescence, single point, set 2; BacTiter-Glo ATP, 48 h; yeast lacking PDR1 and PDR3 efflux regulators; inhibition, % at 9.4 µM; actives 0.32% (n = 310,000);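 active = every replicate shows inhibition above about 80%, whatever the replicate mean, limit read from the data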;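 note: 0% = DMSO neutral controls and 100% = 20 µM radicicol positive controls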
# TIM10 inh = growth inhibitors of isogenic TIM10 control yeast, primary screen, counter-screen for tim10-1 yeast inhibitor project, luminescence, uHTS | actives 1.4% (n = 330,000) | inhibition, % at 10 µM | S. cerevisiae TIM10 strain growth, BacTiter-Glo luminescence, 24 h;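 active = inhibition of 40% or more at the single tested concentration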;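 note: wild-type TIM10 isogenic control strain grown at permissive 25 °C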
# NALP1 inh = NALP1 inflammasome inhibitors in reconstituted yeast, colorimetric, S. cerevisiae, triplicate retest. S. cerevisiae NALP1/ASC/caspase-1 growth, X-gal OD620, 72 h. inhibition, % at 10 µM. actives 0.61% (n = 280,000). AID 2071, 2009; in the data active = inhibition mostly above about 24%, no sharp cut-off; inactive = mostly below about 32%
# tim10-1 confirm = growth inhibitors of tim10-1 mutant yeast, confirmation, single concentration, luminescence, S. cerevisiae. shares compounds with tim10-1 inh. S. cerevisiae tim10-1 ts strain growth, BacTiter-Glo, 24 h. inhibition, % at 20 µM. actives 56% (n = 7,400). AID 463213, 2010;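 active = inhibition of yeast growth at or above a set limit in either of two repeat tests at 20 µM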;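 note: tim10-1 mutant grown at permissive 25 °C to find synthetic lethal compounds; 0% = DMSO yeast wells and 100% = medium wells without yeast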
# Numbers without * were called inactive; · = no result given.
SMILES,NLRP3 yeast inh,tim23-1 inh,tim10-1 inh,PfHsp90 yeast 2,TIM10 inh,NALP1 inh,tim10-1 confirm
COc1ccc(-n2c(CNc3ccc(C)cc3)nnc2SCc2ccccc2)cc1,0.1,48.2,42.9*,20.2,26.2,18.5,34.0*
CCCCCCN1C=C/C(=C\C=C(C#N)C#N)c2ccccc21,13.9,47.0,49.4*,31.2,36.7,3.7,22.9
O=C(Nc1nc2c(Cl)cccc2s1)C1CC1,0.2,46.1,55.7*,32.4,-18.4,12.8,-9.6
Cc1cnccc1CN(C)Cc1cn(C)nc1-c1ccc(Oc2ccccc2)cc1,22.4,36.0,40.4*,3.0,28.5,-4.5,14.4
O=C(NC(=S)NC1C2CC3CC(C2)CC1C3)C12CC3CC(CC(C3)C1)C2 (centres undefined),-0.3,35.1,45.9*,-19.7,38.9,9.7,15.4
O=C(NCCc1ccccc1)/C(=C\c1ccccc1)NC(=O)c1ccco1,6.2,-5.6,7.1,9.0,5.8,-0.6,·
COCCNC(=S)N/N=C(\C)c1cccc(C(F)(F)F)c1,3.6,25.8,45.2*,-56.2,34.1,-0.1,14.7
COc1ccc(NC(=O)Cn2nc(C(F)(F)F)c3c2CCCC3)c(OC)c1,15.2,7.8,11.2,·,10.7,15.6,·
N/C(=N\OC(=O)c1ccccc1Cl)c1cccc([N+](=O)[O-])c1,34.0,23.3,50.1*,6.1,27.7,8.2,65.8*
CC(C)(Oc1ccc(Cl)cc1)C(=O)OCc1nc2ccsc2c(=O)[nH]1,-3.5,23.6,17.9,·,9.3,·,·
Cc1nc2ccccn2c1C(=O)N/N=C/c1ccccc1,-0.8,10.8,12.3,-7.5,-9.7,12.5,·
Fc1ccccc1/C=C1\CCCC2=C1NC(=S)NC2c1ccccc1F (centres undefined),33.5,39.3,41.2*,3.7,36.7,13.2,15.3
CC(C)(C)OC(=O)N1CCC(Cc2cc(-c3cccnc3)no2)(C(=O)O)CC1,8.2,12.1,1.1,11.2,6.6,·,·
O=C(C1CC1)N1CCc2cc(Br)cc(S(=O)(=O)N3CCN(c4ccccn4)CC3)c21,20.4,28.2,43.8*,17.4,10.4,35.5,36.6*
O=C(NC(=S)Nc1ccc(Cl)cn1)C12CC3CC(CC(C3)C1)C2,-9.7,24.0,40.4*,-17.5,30.6,-1.2,13.8
COc1ccc(S(=O)(=O)n2nc(OC(=O)c3cccs3)cc2NC(=O)c2cccs2)cc1,17.6,8.4,44.9*,-28.9,-4.9,-0.2,29.5*
Cc1cc(O)c2c(-c3ccccc3)cc(=O)oc2c1,-94.9,46.6,32.1,-10.8,31.2,-9.0,·
CC(=O)N1CCN(C(=S)c2ccc(N(C)C)cc2)CC1,1.4,8.6,16.8,6.5,10.5,-12.7,·
Cc1ccc(CS(=O)(=O)c2ccc(C(=O)N3CCN(c4ccccn4)CC3)cc2[N+](=O)[O-])cc1,22.1,32.6,46.6*,·,14.6,11.7,23.6
CC(Sc1nnc(-c2ccco2)n1C)C(=O)NC1CCCC1 (centres undefined),8.4,-5.2,-4.5,-1.2,-0.6,·,·
COC(=O)c1cc(CNC(=O)c2ccccc2OCc2c(C)noc2C)ccc1OC,20.8,3.7,25.2,24.2,4.6,17.8,·
CC(C)CNC(=S)Nc1ccc(Oc2ccccc2)cc1,29.0,44.9,43.1*,-2.2,36.2,31.8,24.4
Cc1oc2c(Cl)c(Cl)c(O)c(CN(C)C)c2c1C(=O)c1ccc(Cl)cc1,18.2,45.2,48.7*,-5.2,37.7,-4.9,52.8*
O=C(CSc1nncn1-c1ccccc1)NC1CCCCC1,6.3,-6.1,5.8,-25.2,-7.6,-10.2,·
O=C(Nc1cccc(N2C(=O)C=CC2=O)c1)c1cccs1,-12.8,-5.3,62.8*,-123.3,8.5,·,56.6*
SMILES,NLRP3 yeast inh,tim23-1 inh,tim10-1 inh,PfHsp90 yeast 2,TIM10 inh,NALP1 inh,tim10-1 confirm
Cc1ccc(NC(=O)C2CCN(S(=O)(=O)c3ccc(N4CCCC4=O)cc3)CC2)cc1Cl,21.6,3.0,-1.3,30.8,-7.2,8.7,·
COc1ccc(-c2csc3ncnc(N4CCN(c5ccccc5O)CC4)c23)cc1,16.8,40.2,26.3,-26.8,2.5,-1.4,·
CC(=O)C1=C(c2ccccc2)OC(N)=C(C#N)C1c1ccccc1C (centres undefined),-3.7,21.8,44.9*,4.4,15.4,20.2,19.5
COC(=O)COc1ccc(-c2nccc(-c3ccccn3)n2)cc1,21.1,18.7,43.4*,19.6,29.7,3.3,31.2*
Clc1ccccc1C1Nc2cccc3cccc(c23)N1,22.5,34.7,42.9*,-3.5,23.2,19.6,33.7*
COc1ccc(N2CCC(CNC(=S)Nc3cccc(OC)c3)C2)cc1 (centres undefined),4.1,39.1,-17.3,·,18.3,12.9,·
O=C(c1cn(-c2ccccc2)nc1-c1cccc([N+](=O)[O-])c1)N1CCCCC1,3.5,34.9,48.2*,19.6,24.2,16.1,34.5*
COc1ccc2cc(C)c3nnc(SCC(=O)Nc4cc(OC)c(OC)cc4C(=O)O)n3c2c1,5.3,16.3,29.9,-6.4,4.0,-9.1,·
COC(=O)CSc1nc2ccccc2o1,13.2,17.9,-13.4,-4.8,-2.7,6.1,·
COc1cccc(OC)c1C(=O)NCCc1ccccc1,-1.8,-0.3,-24.7,-3.0,-32.6,·,·
Clc1cccc(/C=N/Nc2ncnc3ccccc23)c1,20.6,35.5,40.1*,56.3,38.8,-3.7,18.5
O=c1[nH]c(N/N=C\c2ccc3c(c2)OCO3)nc2ccccc12,-0.4,16.7,40.1*,27.7,18.5,16.1,21.6
Cc1noc(/C=C/c2ccccc2F)c1S(=O)(=O)N1CCC(C(=O)N2CCN(C)CC2)CC1,15.7,33.9,40.0*,-12.6,7.6,11.8,15.8
CC(C)(C)C(=O)COC(=O)C1=NN(c2ccccc2)C(=O)CC1,7.4,7.2,1.9,11.3,-7.6,9.3,·
CCOC(=O)C1CN(S(=O)(=O)c2cccc(C(F)(F)F)c2)c2cc(CC(=O)OC)ccc2O1 (centres undefined),10.1,18.5,46.5*,-17.5,7.0,10.3,24.8
CC(=O)N1CCCC(N2CCN(c3cccc(C(F)(F)F)c3)CC2)C1 (centres undefined),8.5,0.8,-22.9,1.8,-4.2,27.7,·
Cc1nn(-c2ccccc2)c2c1C(O)n1c(nc3ccccc31)S2 (centres undefined),14.0,37.6,41.4*,-0.3,25.2,29.2,-4.6
O=C(COC(=O)c1ccccc1O)Nc1cc([N+](=O)[O-])ccc1Cl,4.0,-25.8,-10.8,-5.5,-28.3,6.4,·
O=C(CN1CCN(c2nc(-c3ccc(F)cc3)cs2)CC1)Nc1ccc2c(c1)OCO2,20.0,27.4,45.7*,-16.9,6.0,8.1,26.9
